Compound activity as filed in PubChem BioAssay.
SMN2 splice enh: qHTS Assay for Enhancers of SMN2 Splice Variant Expression; Potency, µM (doses to about 46.1 µM), without a hit: top-dose activity change, positive = activation, usual class: activators; 2.8% of 210,000 active; HEK293 SMN2-luciferase splicing reporter, luminescence, 30-36 h; also: % of control where 0% means no effect; nearly all actives have a fitted effect of over 55% in size
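HEK293 cells carry an SMN2 minigene-luciferase reporter in which exon 7 inclusion puts luciferase in frame. Cells were seeded at 2000 cells/well, attached for 10-12 hours, then exposed to compounds for 30-36 hours at 37C before ONE-Glo luminescence.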
Luc counter: Counterscreen for Luciferase (Kinase-Glo TM) Inhibition; 0.28% of 200,000 active; Potency, µM (top dose mostly 38.3 µM), for the others: top-dose activity change, negative = inhibition, actives largely listed as inhibitors; Kinase-Glo luciferase, ATP luminescence, 8 min; Luciferin 4-monooxygenase (Photuris pensylvanica), Q27757; also: % is scaled to controls: 0 for no effect and ±100 for the full control effect; nearly all actives have a fitted effect of over 60% in size
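Inhibition of Kinase-Glo luciferase light generation was assessed at 10 uM ATP in pH 7.2 imidazole buffer, with luminescence measured after eight minutes at ambient temperature.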
ELG1 genotoxic: qHTS screen for small molecules that induce genotoxicity in human embryonic kidney (HEK293T) cells expressing luciferase-tagged ELG1. HEK293T ELG1-luciferase reporter, luminescence, 16 h. Potency, µM (highest dose often 46 µM), for the others: top-dose activity change, positive = activation, usual class: activators. 1.3% of 330,000 active. AID 504466, 2011; also: % of control where 0% means no effect; nearly all actives have a fitted effect of over 60% in size
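Screening used a luciferase reporter fused to human ELG1 in HEK293T cells. Luminescence was read on a CCD plate imager after 16 hr exposure and 30 min ONE-Glo incubation.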
NPC1 promoter act: qHTS Assay for NPC1 Promoter Activators; Huh7 NPC1 promoter luciferase reporter, 24 h; Potency, µM (highest dose often 9.22 µM), inactives show at the top dose activation, hits mostly activators; 2.4% of 320,000 active; AID 485313, 2010; also: % of control where 0% means no effect; nearly all actives have a fitted effect of over 60% in size
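Luminescence read-out of NPC1 promoter-driven luciferase in stably transfected Huh7 cells; compounds delivered in DMSO and left 24 h at 37C, 5% CO2, qHTS titration format.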
FLuc modulator: qHTS profiling assay for firefly luciferase inhibitor/activator using purifed enzyme and Km concentrations of substrates (counterscreen for miR-21 project) | purified FLuc, Km substrates, luminescence inhibition | Potency, µM (highest dose often 57.5 µM), for inactives: at the highest dose activity change, negative = inhibition, hits mostly inhibitors | 6.9% of 360,000 active | AID 588342, 2011;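 also: plate controls were vehicle for no effect and reference inhibitor for full effect; nearly all actives have a fitted effect of over 55% in size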
Target sequence (P08659 whole entry, looked up): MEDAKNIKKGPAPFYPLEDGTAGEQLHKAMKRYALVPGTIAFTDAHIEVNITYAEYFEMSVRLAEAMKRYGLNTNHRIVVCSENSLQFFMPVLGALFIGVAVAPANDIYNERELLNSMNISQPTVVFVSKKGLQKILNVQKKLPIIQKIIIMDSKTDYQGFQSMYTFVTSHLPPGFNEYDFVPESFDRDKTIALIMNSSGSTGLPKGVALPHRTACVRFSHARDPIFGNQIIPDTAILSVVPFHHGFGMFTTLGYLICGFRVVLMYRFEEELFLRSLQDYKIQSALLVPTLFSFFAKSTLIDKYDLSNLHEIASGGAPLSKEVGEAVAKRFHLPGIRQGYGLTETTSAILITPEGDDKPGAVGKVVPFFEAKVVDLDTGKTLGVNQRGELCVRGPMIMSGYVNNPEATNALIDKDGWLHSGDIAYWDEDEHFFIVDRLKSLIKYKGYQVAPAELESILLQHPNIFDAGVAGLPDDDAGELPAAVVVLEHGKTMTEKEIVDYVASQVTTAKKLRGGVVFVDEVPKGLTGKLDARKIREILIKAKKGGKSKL
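Biochemical qHTS of compounds, final roughly 60 µM downward over six points, against 10 nM purified firefly luciferase using Km concentrations of substrates (10 uM D-luciferin, 10 uM ATP) in Tris acetate pH 7.5 buffer; luminescence output.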
Rab9 prom act: qHTS Assay for Rab9 Promoter Activators; Huh7 Rab9 promoter-luciferase reporter, luminescence, 24 h; Potency, µM (top dose mostly 9.22 µM), inactives show at the highest dose activation, negative = inhibition, usual class: activators; 2.8% of 320,000 active; also: % of control where 0% means no effect; nearly all actives have a fitted effect of over 60% in size
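Huh7 cells stably carrying a Rab9 promoter-luciferase reporter, 1500 cells per well in OP-MEM I with 10% FBS, treated with compound 24 hours at 37C. Luciferase activity read by luminescence after 10 minutes with Amplite reagent.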
* marks the source's active call; other numbers are inactive results. Only some compounds are listed: those with a hit (about 7.5% of all), similar ones and a draw of the others. Calls follow the shape of the dose curve; as a rule, active = well fitted curve in the direction sought with a large enough effect; inconclusive = small, poorly fitted or top-dose-only effect, or another doubt; inactive = no such curve, though single readings can be large; an effect the other way counts as inactive or inconclusive. Potency is read from the fitted curve at half-maximal effect.

For Cc1ccc(C2=C/C(=C/c3cccnc3)C(=O)O2)c(C)c1 the results were SMN2 splice enh 9%, Luc counter -1%, ELG1 genotoxic 1%, NPC1 promoter act -3%, FLuc modulator 6µM* and Rab9 prom act 1%.
`O=C(NCc1ccco1)c1ccc2c(c1)N(Cc1ccccc1)C(=O)c1ccccc1S2(=O)=O` gave SMN2 splice enh -1% and FLuc modulator -1%.
`O=C(Cn1cnc2ccccc2c1=O)OCC(=O)c1ccc2c(c1)OCCO2` gave SMN2 splice enh -5%, Luc counter 2%, ELG1 genotoxic 0%, NPC1 promoter act 0%, FLuc modulator 21µM* and Rab9 prom act -8%.
Screening O=C(/C=C/c1ccc(Cl)c(Cl)c1)NCCCn1ccnc1 returned ELG1 genotoxic 17%, NPC1 promoter act -4%, FLuc modulator inconclusive and Rab9 prom act 0%.
For CCOc1ccc(-c2nnc(N)o2)cc1 the results were SMN2 splice enh -15%, Luc counter -1%, ELG1 genotoxic 12%, NPC1 promoter act 9%, FLuc modulator inconclusive and Rab9 prom act 7%.
Screening O=C1CC(c2ccccc2)Cc2[nH]c(=O)c(-c3nc(-c4ccc(F)cc4)cs3)cc21 (stereo not drawn) returned SMN2 splice enh 4% and FLuc modulator -2%.
`COc1cccc(/C=C/C(=O)Nc2ccc3nc(N4CCN(C)CC4)cc(C)c3c2)c1OC` gave SMN2 splice enh -56% and FLuc modulator inconclusive.
`O=C(Nc1nc(-c2cccs2)cs1)c1ccc(S(=O)(=O)N2CCCCC2)cc1` gave SMN2 splice enh -84%, Luc counter -2%, ELG1 genotoxic 3%, NPC1 promoter act -7%, FLuc modulator 10% and Rab9 prom act -12%.
`COCCCNC(=O)c1cccn2c(=O)c3cc4ccccc4cc3nc12` gave SMN2 splice enh -33%, Luc counter -4%, ELG1 genotoxic 11%, NPC1 promoter act 27%, FLuc modulator 15µM* and Rab9 prom act 19%.
CC(=O)c1ccc(OCc2cc(C(=O)N3CCOCC3)no2)cc1 was read as ELG1 genotoxic inconclusive, NPC1 promoter act inconclusive, FLuc modulator 17µM* and Rab9 prom act inconclusive.
`O=C(N/N=C/c1c[nH]c2ccccc12)c1cccc(Cl)c1` gave ELG1 genotoxic 14%, NPC1 promoter act inconclusive, FLuc modulator 21µM* and Rab9 prom act inconclusive.
O=C(NC1CCCC1)c1cnn(-c2ccc(F)cc2F)c1C1CCNCC1 was read as FLuc modulator 0%.
`Cc1ccc(-n2ncc3c(NCCCOC(C)C)ncnc32)c(C)c1` gave SMN2 splice enh -1%, Luc counter 1%, ELG1 genotoxic -6%, NPC1 promoter act 0%, FLuc modulator -1% and Rab9 prom act 1%.
Screening CCN(CC)CCn1c(-c2ccccc2)nc2c(N3CCOCC3)nc(C)nc21 returned SMN2 splice enh -7% and Luc counter -2%.
For Cc1ccn2c(=O)cc(COc3ccc(NC(=O)COc4ccc(Cl)cc4)cc3)nc2c1 the results were FLuc modulator 5%.
`Nc1ccc(O)cc1C(=O)OCC(=O)c1ccc(C2CCCCC2)cc1` gave SMN2 splice enh -30%, Luc counter -1%, ELG1 genotoxic inconclusive, NPC1 promoter act -6%, FLuc modulator 2.7µM* and Rab9 prom act 3%.
O=C(/C=C/c1ccco1)Nc1cccc(S(=O)(=O)N2CCOCC2)c1 was read as SMN2 splice enh 16%, Luc counter 0%, ELG1 genotoxic 1%, NPC1 promoter act 12%, FLuc modulator 17µM* and Rab9 prom act inconclusive.
